The record followed here is PubChem BioAssay (NCATS).

A short description of experiment [1]: Quantitative High-Throughput drug screen in 47 multiple myeloma cell lines against the NCATS MIPE library collection: KMS34_JCRB cell viability assay (AID 1918985). Further: nearly all actives have a fitted effect of over 40% in size. The procedure, abridged: (§1)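 Viability after 48 h drug exposure was measured as ATP-dependent luminescence. Cells, 500 per well, sat at 37 °C under 5% CO2; DMSO wells set 100%, media-only wells 0%.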

Experiment [2] can be described thus: Quantitative High-Throughput drug screen in 47 multiple myeloma cell lines against the NCATS MIPE library collection: OCIMY7_PLB cell viability assay (AID 1918987). Further: nearly all actives have a fitted effect of over 65% in size. The procedure, abridged:
as §1

Experiment [3] is described as follows: Quantitative High-Throughput drug screen in 47 multiple myeloma cell lines against the NCATS MIPE library collection: OPM1_PLB cell viability assay (AID 1918989). Further: nearly all actives have a fitted effect of over 40% in size. The procedure, abridged:
as §1

The nature of experiment [4]: Quantitative High-Throughput drug screen in 47 multiple myeloma cell lines against the NCATS MIPE library collection: SKMM1_PLB cell viability assay (AID 1919863). Further: nearly all actives have a fitted effect of over 35% in size. Conditions: SKMM1 myeloma viability, CellTiter-Glo ATP, 48 h; viability: stronger effect = lower value. The procedure, abridged:
as §1

Experiment [5] is described as follows: Quantitative High-Throughput drug screen in 47 multiple myeloma cell lines against the NCATS MIPE library collection: U266_ATCC cell viability assay (AID 1919864). Further: nearly all actives have a fitted effect of over 35% in size. In short, it runs like this: as §1
Experiment [6] can be described thus: Quantitative High-Throughput drug screen in 47 multiple myeloma cell lines against the NCATS MIPE library collection: XG6_PLB cell viability assay (AID 1919865). Further: nearly all actives have a fitted effect of over 40% in size. The procedure, abridged:
as §1

Experiment [7] is described as follows: Quantitative High-Throughput drug screen in 47 multiple myeloma cell lines against the NCATS MIPE library collection: XG1_PLB cell viability assay (AID 1919866). Further: nearly all actives have a fitted effect of over 35% in size. The procedure, abridged:
as §1

The nature of experiment [8]: Quantitative High-Throughput drug screen in 47 multiple myeloma cell lines against the NCATS MIPE library collection: VP6_DJ cell viability assay (AID 1919867). Further: nearly all actives have a fitted effect of over 40% in size. In short, it runs like this: as §1
Experiment [9] can be described thus: Quantitative High-Throughput drug screen in 47 multiple myeloma cell lines against the NCATS MIPE library collection: PE2_PLB cell viability assay (AID 1919869). Further: nearly all actives have a fitted effect of over 35% in size. In short, it runs like this: as §1
Experiment [10] is described as follows: Quantitative High-Throughput drug screen in 47 multiple myeloma cell lines against the NCATS MIPE library collection: PCM6_Riken cell viability assay (AID 1919870). Further: nearly all actives have a fitted effect of over 30% in size. The procedure, abridged:
as §1

Experiment [11] in a line: Quantitative High-Throughput drug screen in 47 multiple myeloma cell lines against the NCATS MIPE library collection: RPMI8226_ATCC cell viability assay (AID 1919871). Further: nearly all actives have a fitted effect of over 30% in size. The procedure, abridged:
as §1

Experiment [12] can be described thus: Quantitative High-Throughput drug screen in 47 multiple myeloma cell lines against the NCATS MIPE library collection: OPM2_DSMZ cell viability assay (AID 1919872). Further: nearly all actives have a fitted effect of over 30% in size. The procedure, abridged: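 CellTiter-Glo ATP luminescence gave viability after 48 h compound treatment at 37C of 500 multiple myeloma cells per well. Normalisation used DMSO-only wells as 100% and media-only wells as 0% viability; primary qHTS of approved and investigational drugs.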

Experiment [13] is described as follows: Quantitative High-Throughput drug screen in 47 multiple myeloma cell lines against the NCATS MIPE library collection: KMS11_JCRBsus cell viability assay (AID 1919873). Further: nearly all actives have a fitted effect of over 50% in size. In short, it runs like this: as §1
The nature of experiment [14]: Quantitative High-Throughput drug screen in 47 multiple myeloma cell lines against the NCATS MIPE library collection: KMS28BM_JCRB cell viability assay (AID 1919874). Further: nearly all actives have a fitted effect of over 35% in size. The procedure, abridged:
as §1

Experiment [15] is described as follows: qHTS drug screen for cell cycle checkpoint inhibitors in PARPi-resistant BRCA-mutant ovarian cancer cell lines. (AID 1963452; calls by dose curve). Conditions: PEO1/OlaR viability, CellTiter-Glo luminescence, 96 h; for Z-AUC: stronger effect = lower value. In short, it runs like this:
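PEO1, PEO4 and PEO1/OlaR ovarian cancer cells, 600 per well, exposed 96 h at 37C to a dilution series. Viability read by CellTiter-Glo luminescence, normalized to DMSO and empty wells; activity summarized as Z-AUC.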
(qHTS replaces the single test concentration by a dilution series.)

A short description of experiment [16]: qHTS for identification of novel therapeutic agents for treatment of microphthalmiaassociated transcription factor (MiT) renal cell carcinoma (RCC) (AID 1963991; calls by dose curve). Conditions: CellTiter-Glo, 48 h; for Potency: active = Z-AUC below -0.8 in all three lines; for z-score: stronger effect = lower value. The procedure, abridged: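 Curves over 11 concentrations were fitted to CellTiter-Glo luminescence, scaled between empty wells (0%) and DMSO (100%) viability. Cells were UOK109, UOK124 and UOK145 TFE3-fusion RCC lines at 500/well, exposed 48 hours at 37 C.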

The nature of experiment [17]: Quantitative High-Throughput drug screen in 47 multiple myeloma cell lines against the NCATS MIPE library collection: UTMC2_PLB cell viability assay (AID 1919868). Further: nearly all actives have a fitted effect of over 55% in size. The conditions noted are these: CellTiter-Glo ATP luminescence, 48 h; viability (% of DMSO control): at 45.8 µM (top of the series) unless noted. In short, it runs like this: as §1
Background: Cellular ATP, detected with luciferase, serves as a proxy for viable cell number.

The mark [18] stands for this setting: measured here: PEO1 parental Z-AUC.
Setting [19] is: TFE3-RCC UOK109 viability, measured here: UOK109 Z-AUC.
[20] abbreviates: TFE3-RCC viability, measured here: UOK124 Z-AUC.
Where [21] appears, read: TFE3-RCC viability, measured here: UOK145 Z-AUC.

Inconclusive results are not listed. The source made the active and inactive calls. Unless noted, the call rests on the fitted dose curve; in most records, active means well fitted cell-killing curve with a large enough effect; inconclusive means small, poorly fitted or top-dose-only effect, or effect the other way; inactive means no such curve, though single readings can be large or run the other way.
Potency means the concentration at half of the fitted maximal effect.

Take `CC[C@@H]1C(=O)N(C)c2cnc(Nc3ccc(C(=O)NC4CCC(N5CCN(CC6CC6)CC5)CC4)cc3OC)nc2N1C(C)C` (some centres not stated): the Potency in experiment [1] is 105 nM (active); in experiment [2], 833 nM (active); in experiment [3], 166 nM (active); in [4] it was 2350 nM (active); in experiment [5], 5900 nM (active); in [6], 209 nM (active). Besides, the Potency in experiment [7] was 18.7 nM (active); in experiment [8] it was 1660 nM (active); in [9], 8330 nM (active); in experiment [10], 1870 nM (active); in experiment [11], 8330 nM (active); in experiment [12], 118 nM (active). The Potency in experiment [13] was 29.6 nM (active); in experiment [14], 37.2 nM (active); in experiment [15] it was 87.1 nM (active); in experiment [16] (TFE3-RCC UOK109 viability) it was 3720 nM (active). Moreover, the Z-AUC in experiment [15] (setting [18]) was -2.37; in experiment [15] (measured here: PEO4 Z-AUC), -1.84. The figures for the z-score in [16] (setting [19]), in [16] (setting [20]) and in experiment [16] (setting [21]) were -1.29, -2.06 and -1.66, respectively.
Turning to `Nc1ccccc1NC(=O)c1ccc(CNc2nccc(-c3cccnc3)n2)cc1`, the Potency was 935 nM (active) in experiment [1]; 526 nM (active) in [2]; 264 nM (active) in experiment [3]; 1660 nM (active) in experiment [5]; 2640 nM (active) in experiment [6]; 1180 nM (active) in experiment [7]. For the same compound, the Potency in [8] is 469 nM (active); in [17] it was 833 nM (active); in experiment [9], 1320 nM (active); in [11], 2640 nM (active); in [12] it was 2640 nM (active); in [13] it was 662 nM (active). In addition, in experiment [14], the Potency is 833 nM (active). The Z-AUC in experiment [15] was -0.45 (inactive); in [15] (setting [18]), -0.821; in [15] (measured here: PEO4 Z-AUC) it was -0.657.
Regarding `COc1ccc2c(c1)CC[C@@H](CN(C)CC(=O)O)[C@H]2c1ccccc1`, the Potency in [1] is 4690 nM (active); in experiment [2], 833 nM (active); in experiment [3], 10500 nM (active); in [5], 16600 nM (active); in experiment [6], 833 nM (active); in [8], 1870 nM (active). Further, the Potency was 1660 nM (active) in [10], 8330 nM (active) in experiment [12], 662 nM (active) in experiment [13] and 1050 nM (active) in experiment [14]. In addition, the figures for the Z-AUC in [15], in experiment [15] (setting [18]) and in [15] (measured here: PEO4 Z-AUC) were 0.47 (inactive), 1.17 and 1.29, respectively.
As to `CC(C)c1cc(-c2n[nH]c(=O)n2-c2ccc3c(ccn3C)c2)c(O)cc1O`, the Potency was 26.4 nM (active) in experiment [1]; 11.8 nM (active) in experiment [2]; 29.6 nM (active) in [3]; 74.3 nM (active) in experiment [4]; 37.2 nM (active) in [5]; 59 nM (active) in experiment [6]. Moreover, the Potency in [7] is 29.6 nM (active); in experiment [8], 20.9 nM (active); in experiment [17], 52.6 nM (active); in experiment [9], 37.2 nM (active); in [10], 23.5 nM (active); in [11] it was 37.2 nM (active). In addition, the Potency is 41.8 nM (active) in [12], 16.6 nM (active) in [13], 41.8 nM (active) in experiment [14] and 74.3 nM (active) in [16] (TFE3-RCC UOK109 viability). The Z-AUC was -0.89 (inactive) in experiment [15], -1.07 in experiment [15] (setting [18]) and 0.105 in [15] (measured here: PEO4 Z-AUC). For the same compound, the z-score in experiment [16] (setting [19]) is -1.34; in experiment [16] (setting [20]) it was -0.923; in experiment [16] (setting [21]), -1.27.
